From PubChem BioAssay AID2205 (University of Pittsburgh Molecular Library Screening Center, 2009)
About 1,600 (0.8%) of roughly 200,000 compounds were called active.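 Rule for the calls: active = plate Z-score above 3 for both tubulin-high and condensed-nucleus cell shares, with cell loss under 80%, at 10 µM; inactive = the rest, inconclusive results apart.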 The list comes from a sample in which actives are over-represented; it also holds similar structures and randomly drawn compounds.

Assay: tubulin staining increase by stabilizing compounds – imaging, high-content imaging, primary screen (AID 2205);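 for % tubulin-high responders: anti alpha tubulin signal scored within the nucleus-defined area of each cell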;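 for toxicity: 0% = mean cell density of plate MIN control wells and 100% = no cells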
Conditions: HeLa tubulin immunostaining HCS, 24 h, at 10 µM; % Hoechst-high responders: measured here: nuclear condensation Hoechst responders, stronger effect = higher value, share of cells brighter than vehicle mean+2SD; % tubulin-high responders: stronger effect = higher value, share of cells brighter than vehicle mean+2SD; toxicity: measured here: cytotoxicity by cell density

| SMILES | % Hoechst-high responders [%] | % tubulin-high responders | toxicity [%] |
| --- | --- | --- | --- |
| CCOC(=O)c1sc2nc(C)nc(SCC(N)=O)c2c1C | 2.34 | 3.35% (inactive) | 5.02 |
| O=C(Cc1ccccc1)NC(=S)Nc1ccc(N2CCCCC2)cc1 | 2.7 | 1.21% (inactive) | 5.2 |
| O=C(NC(=S)Nc1ccc(S(=O)(=O)N2CCOCC2)cc1)c1ccccc1[N+](=O)[O-] | 1.54 | 3.32% (inactive) | 3.74 |
| CCC1(CC)Cc2ccccc2-c2nc3ccccc3c(=O)n21 | 1.65 | 4.36% (inactive) | 6.77 |
| CN1C(=O)/C(=C\c2ccc(-c3ccccc3)o2)SC1=S | 1.77 | 6.05% (inactive) | 4.81 |
| C/C(CCC(=O)OC[C@H]1O[C@H](C#Cc2ccccc2)C=C[C@@H]1Oc1ccc(C)cc1)=N\OC[C@@H](O)[C@H]1O[C@@H]2OC(C)(C)O[C@@H]2[C@H]1O | 2.47 | 2.74% (inactive) | 9.27 |
| CCC1(C(=O)c2ccccc2)C(c2cccc([N+](=O)[O-])c2)C1(C(=O)OC)C(=O)OC (stereo not drawn) | 2.35 | 3.4% (inactive) | 3.29 |
| O=C(NC1CCCCCC1)c1cccnc1Sc1ccc(Cl)cc1 | 1.73 | 4.58% (inactive) | 7.66 |
| CCC1=C(C(=O)OC)C(c2cc(OC)ccc2OC)C(C#N)=C(N)O1 (stereo not drawn) | 3.6 | 3.6% (inactive) | 4.77 |
| C=CCn1c(SCc2c(C)noc2C)nc2sc3c(c2c1=O)CCC(C)C3 (stereo not drawn) | 27.2 | 31.2% (active) | 44.4 |
| CC[C@H]1CN2CCc3cc(OC)c(OC)cc3[C@@H]2C[C@@H]1C[C@H]1NCCc2cc(OC)c(OC)cc21 | 20.9 | 55.7% (active) | 75.2 |
| COC(=O)C1=C(Nc2ccc(OC)cc2)C=C(C)C(C(=O)OC)C1c1ccc(C)cc1 (stereo not drawn) | 1.91 | 2.3% (inactive) | 12.1 |
| N#CC1=C(N)Oc2c(sc3ccccc23)C1c1ccco1 (stereo not drawn) | 55.7 | 24.9% (active) | 32.3 |
| Cc1onc(C(=O)NCc2ccc(F)cc2)c1[N+](=O)[O-] | 1.75 | 2.95% (inactive) | 6.2 |
| CC(Oc1cccc(NC(=O)c2cccs2)c1)C(=O)c1ccccc1 (stereo not drawn) | 1.24 | 0.929% (inactive) | 5.37 |
| CN(C)Cc1ccc(F)cc1Sc1cc(Cl)ccc1Cl | 2.47 | 4.07% (inactive) | 10 |
| Nc1ncc(-c2cc3ccccc3oc2=O)s1 | 2.39 | 5.77% (inactive) | 5 |
| C/C(CC1CC(C)(C)OC1=O)=N/Nc1nc(-c2ccccc2)cs1 (stereo not drawn) | 2.24 | 6.39% (inactive) | 11.5 |
| O=C(Nc1cccc(F)c1)c1ccc(S(=O)(=O)N2CCCC2)cc1 | 3.36 | 4.55% (inactive) | 7.13 |
| CCCCOc1ccc(NC(=O)[C@@H]2CCCN2C(=O)C2CCN(S(=O)(=O)c3ccc(C)cc3)CC2)cc1 | 12 | 23.9% (active) | 63.4 |
| CCCCc1cc2c(s1)CCCC/C2=N/O | 1.99 | 5.07% (inactive) | 0.0044 |
| O=C(Nc1ccn(Cc2ccccc2)n1)c1n[nH]c([N+](=O)[O-])c1Cl | 13.3 | 9.59% (active) | 24.4 |
| COC(=O)c1ccc(CN2CCN(CCCc3ccccc3)C(CCO)C2)cc1 (stereo not drawn) | 1.96 | 3.41% (inactive) | 10.2 |

| SMILES | % Hoechst-high responders [%] | % tubulin-high responders | toxicity [%] |
| --- | --- | --- | --- |
| CCc1ccccc1NC(=S)N(CCN1CCCCCC1)Cc1ccco1 | 2.22 | 4.39% (inactive) | 2.58 |
| NC1=NC(=O)S/C1=C\c1ccc(O)cc1 | 3.29 | 1.93% (inactive) | 4.56 |
| Cc1noc(C)c1S(=O)(=O)Nc1ccc(C(=O)N2CCN(c3ccc(F)cc3)CC2)cc1 | 2.09 | 1.32% (inactive) | 5.68 |
| COc1ccc(CC(NC(C)=O)C(=O)NC2CCN(C(=O)C3CC3)CC2)cc1OC (stereo not drawn) | 1.12 | 2.29% (inactive) | 9.53 |
| Cc1cc(C)c(C#N)c(SCC(=O)Nc2ccccc2)n1 | 2.87 | 3.04% (inactive) | 8.63 |
| COc1ccc(C(=O)NN(C)c2nc(-c3ccccc3)cc(C)c2S(C)(=O)=O)cc1 | 3.04 | 2.71% (inactive) | 4.33 |
| COc1ccc(/C=C/CN2CCN(Cc3ccc(C)cc3)C(CCO)C2)cc1 (stereo not drawn) | 2.01 | 6.04% (inactive) | 4.33 |
| CSc1ccc(/C=N\NC(=O)CC(=O)NC(C)C)cc1 | 1.95 | 3.08% (inactive) | 8.56 |
| CN(NC(=O)c1ccccc1)c1nc2ccccc2nc1C(F)(F)F | 38 | 48.6% (active) | 33.5 |
| Cc1ccc2nc(-c3ccccn3)cc(C(=O)Nc3ccc4c(c3)OCO4)c2c1 | 2.11 | 3.85% (inactive) | 5.75 |
| Nc1ccc(Nc2ccccc2)cc1 | 2.02 | 3.57% (inactive) | 3.51 |
| COc1cc2c(cc1OC)C(c1ccc(C)o1)CC(=O)N2 (stereo not drawn) | 2.57 | 2.94% (inactive) | 5.58 |
| CC(C)C(=O)Nc1cccc(NC(=S)NC(=O)C(c2ccccc2)c2ccccc2)c1 | 44 | 30.3% (active) | 36.2 |
| COC(=O)Cc1ccc(NC(=S)NCc2ccccc2)cc1 | 2.07 | 4.23% (inactive) | 9.97 |
| O=C(Nc1ccn(Cc2ccc(F)cc2)n1)c1ccncc1 | 1.77 | 2.77% (inactive) | 3.59 |
| O=C(N/N=C/c1c(Cl)[nH]c2ccccc12)c1sc2ccccc2c1Cl | 42.8 | 18.9% (active) | 32.3 |
| O=C(/C(=C/c1cccc(Cl)c1)c1nc2ccccc2[nH]1)c1ccccc1 | 42.6 | 47.1% (active) | 68.7 |
| Oc1ccc(Cl)cc1/C=N/c1nc2ccccc2[nH]1 | 3.67 | 2.45% (inactive) | 20.5 |
| Cc1cc(-c2csc(N)n2)c(C)n1-c1ccccc1 | 2.12 | 6.37% (inactive) | 3.22 |
| COc1ccc2c(c1)C(c1cccs1)=NNC(c1cccnc1)=N2 | 1.1 | 2.37% (inactive) | 7.76 |
| O=C(CCN1C(=O)/C(=C/c2cccs2)SC1=S)NNC(=O)c1cccc(O)c1 | 1.28 | 1.78% (inactive) | 8.2 |
| Cc1ccc2nc(-c3cccc(Br)c3)cc(C(=O)Nn3cnnc3)c2c1 | 3.03 | 6.01% (inactive) | 5.1 |
| COc1ccc(C)cc1NC(=O)CSc1nnc(CC(=O)Nc2ccccc2F)n1C | 1.3 | 2.49% (inactive) | 3.08 |
